# An excerpt weighted towards active compounds, which were near 19% of everything screened.
# TDP1 cell noCPT: qHTS for Inhibitors of human tyrosyl-DNA phosphodiesterase 1 (TDP1): qHTS in cells in absence of CPT; DT40 Tdp1-/- hTDP1 cells, no CPT, ATP luminescence, 48 h; Potency, µM (titrated, usually from 46.2 µM), most hits filed as inhibitors; actives 15% (n = 420,000); AID 686978, 2013; note: nearly all actives have a fitted effect of over 55% in size
#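 Camptothecin absent (DMSO only). Human TDP1-complemented DT40 knockout cells, 400 cells/well, 37 °C for minimum 48 hr; ATP measured via CellTiter-Glo, 30 min dark incubation, luminescence.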
# HT1080 IDH1KD tx: toxicity to HT-1080 IDH1 knockdown cells (counter line); HT-1080 IDH1 knockdown viability, ATP luminescence, 48 h; Potency, µM (doses to about 46.1 µM), hits mostly cytotoxic; actives 2% (n = 360,000)
#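 Assay cells: HT-1080 with IDH1 knockdown, 750 per well, RPMI/5% FBS. Exposure: 48 h at 37 °C following 2 h pre-incubation. Read: CellTiter-Glo luminescence; fitted concentration-response, curve class assigned.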
# IL-1B inflam inh: blocks inflammasome-driven IL-1 beta release; actives 4.7% (n = 360,000); THP-1 LPS/ATP IL-1B secretion, AlphaLISA, 16 h; hits give low values; activity change, % at 57.5 µM; AID 743279; in the data active = activity change below about -50%; inconclusive = mostly about -30% to -49%
#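 THP-1 cells pretreated 1 hr with compounds (up to 57.5 uM final), then stimulated with LPS (250 ng/mL final) plus ATP (1.25 mM final); secreted IL-1B measured by AlphaLISA after 16 hr, decreased signal indicating inhibition.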
# TDP1 cell CPT: DT40-hTDP1 cell growth loss with CPT; chicken DT40 Tdp1-/-;hTDP1 cells + 20 nM CPT, ATP luminescence, 48 h; Potency, µM (titrated, usually from 46.2 µM), hits mostly inhibitors; actives 12% (n = 420,000); note: nearly all actives have a fitted effect of over 55% in size
#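 Chicken DT40 Tdp1-/- cells complemented with human TDP1, 400 cells/well, exposed to compounds plus 20 nM camptothecin for at least 48 h at 37 C; viability read as ATP content by CellTiter-Glo luminescence.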
# HT1080NT lethal: kills 2HG-producing HT-1080-NT fibrosarcoma cells. HT-1080-NT fibrosarcoma viability, CellTiter-Glo ATP luminescence, 48 h. actives 1.6% (n = 360,000). Potency, µM (highest dose often 46.1 µM), actives largely listed as cytotoxic;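 note: NT is the 2HG producing partner of a matched IDH1 knockdown line; nearly all actives have a fitted effect of over 55% in size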
#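 A 48-hour cytotoxicity screen used HT-1080-NT cells plated 2 hours before compound delivery. ATP-based CellTiter-Glo luminescence measured viability, normalized to DMSO and no-cell controls.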
# Hits are given with their value; – = inactive; ? = inconclusive; · = no result shown; [ ] = another dose, or the depositor's remark. Unless noted, calls come from the whole dose curve; as a rule, active = well fitted curve in the direction sought with a large enough effect; inconclusive = small, poorly fitted or top-dose-only effect, or another doubt; inactive = no such curve, though single readings can be large; an effect the other way counts as inactive or inconclusive.
SMILES,TDP1 cell noCPT,HT1080 IDH1KD tx,IL-1B inflam inh,TDP1 cell CPT,HT1080NT lethal
Cc1cccc(C)c1N1C(=O)c2ccccc2NC(=O)C1C(=O)NCCOc1ccccc1 (stereo unspecified),?,–,–,–,–
COc1cccc(CNC(=O)Cn2ccc3cc(S(=O)(=O)N4CCCC4)ccc32)c1OC,?,–,–,?,–
O=C(NNC(=O)c1cncc(Br)c1)c1ccncc1,–,–,–,–,–
CN(C)c1cc2c3ccccc3ccc2c2ccccc12,16µM,·,·,?,·
NC(=O)c1nsc(C(=O)N(c2ccccc2)C(C(=O)NCc2ccc(F)cc2)c2ccc(O)cc2)c1N (stereo unspecified),18µM,–,–,21µM,–
COC(=O)[C@@H]1C[C@@H](c2ccccc2)[C@H](C)C1(C)C,?,–,–,?,–
CCN(CC)CCN(C)C(c1cc2ccccc2o1)c1nnnn1C(C)(C)C (stereo unspecified),?,–,–,?,–
Cc1cccc(C2=NOC(=O)/C2=C\c2ccccc2F)c1,2.6µM,–,–,–,–
Cc1noc(C)c1C(=O)N1CCC[C@@]2(CCN(C(=O)Nc3cccc(C#N)c3)C2)C1,–,·,·,–,·
c1ccc2[nH]c3cc4ncnc4cc3nc2c1,18µM,–,-57,?,–
CCN(CC)CCC(=O)N1c2ccccc2Sc2ccc(Cl)cc21,?,20.6µM,-71.0,14.6µM,?
COc1cc(-c2nnc(SCCOc3ccc(Cl)cc3C)o2)cc(OC)c1OC,–,·,·,–,·
Cc1cc(CCNC=O)c(C)c2c1sc1ccccc12,–,–,?,–,–
FC(F)(F)c1cnc(COc2cc(Cl)cc(Cl)c2)c(Cl)c1,–,–,-74,–,–
CC(C)c1ccc(NC2CCCN(C(=O)CCN3CCCC3=O)C2)cc1 (stereo unspecified),–,–,–,–,–
Oc1ccccc1N=Cc1sc2ccccc2c1Cl,18µM,–,–,?,–
CN1CCN(S(=O)(=O)c2cccc(C(=O)Nc3sc4c(c3-c3nc5ccccc5[nH]3)CCCC4)c2)CC1,13µM,–,–,15µM,–
CN(Cc1ccco1)c1ncncc1-c1cccc(C#N)c1,–,·,·,–,·
C#CC[N+]1(CC#Cc2ccccc2)CCCCC1,16.4µM,–,–,16.4µM,–
O=C1CCCCC1C(Nc1ccc(Cl)cc1)c1ccccc1 (stereo unspecified),–,–,–,–,–
COc1cc2c(cc1OC)C(C)N(C(=O)c1ccc(Cl)c(S(=O)(=O)N3CCCCC3)c1)CC2 (stereo unspecified),10µM,–,–,21µM,–
CCN(CC)CCn1c(O)c(N=O)c2ccccc21,–,–,–,–,–
COc1ccc(C(=O)/C=C/c2ccc3c(c2)OCCO3)cc1,?,?,-93,?,?
N#Cc1c(N)n(CCCN2CCOCC2)c2nc3ccccc3nc12,–,–,?,–,–
O=C1NC[C@@H](c2ccccc2)OC(=O)[C@H](Cc2ccc(F)cc2)C/C=C\C[C@H]1CC(=O)N(CCO)Cc1ccccc1,16µM,–,?,21µM,–
Nc1ccn([C@@H]2O[C@H](CNCc3cccc4c3sc3ccccc34)[C@@H](O)[C@H]2O)c(=O)n1,–,–,–,–,–
COc1ccc(-n2c(SCCNCCO)nc3sc4c(c3c2=O)CCCC4)cc1,?,?,-75.2,?,?
CCCCC(C)(C)[C@H](O)/C=C/[C@H]1[C@H](O)CC(=O)[C@@H]1C/C=C\CCCC(=O)O,–[4.12 µM],·,·,–[4.12 µM],·
